Shown are actives, neighbours in structure and some others; about 13% of the full set was active somewhere.
Pf growth 48h = inhibits P. falciparum growth in the first generation, 48 h | P. falciparum luciferase growth in erythrocytes, 48 h | AID 504832 | actives 5.9% (n = 310,000) | Potency, µM (doses to about 28.7 µM), without a hit: at the top dose activity change, negative = inhibition, actives largely listed as inhibitors; also: potency is read from the fitted curve at half-maximal effect
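A one-generation exposure of luciferase-tagged malaria parasites in RPMI 1640/Albumax erythrocyte culture, 37 C and 5% CO2. Inhibition is inferred from decreased luminescence after adding detection reagent.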
HCV inhibitor = blocks hepatitis C virus; Huh7.5.1 HCVcc-Cre infection, luciferase reporter, 44 h; Potency, µM (titrated, usually from 41.8 µM), for the others: at the top dose activity change, negative = inhibition, actives largely listed as inhibitors; actives 3.4% (n = 340,000); AID 651820; also: potency is read from the fitted curve at half-maximal effect
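After 44 h co-culture of compound, cells and HCVcc-Cre (~0.5 moi), substrate is added for 15 min at room temperature and luciferase measured over 15 sec. Cells were seeded at 1,000/well and pre-cultured 4 h.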
HCMV inh = human cytomegalovirus inhibition; HFF cells, HCMV-luciferase reporter, 72 h; hits give low values; activity change, negative = inhibition, % at 57.5 µM; actives 4.5% (n = 410,000); AID 1259415; in the data active = activity change below about -60%; inconclusive = no clear call, values can overlap the other calls; inactive = above about -39%
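Cell-based, HFFs, 1000 cells/well, 16 h 37C; cpds in DMSO + HCMV-luc, MOI 1 PFU/cell; 72 h 37C; OneGlo luminescence after 5 min RT; norm. to buffer vs Salinomycin 10uM.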
Pf growth 96h = P. falciparum growth inhibition at 96 hours | P. falciparum luciferase reporter growth, 96 h | Potency, µM (top dose mostly 28.7 µM), for the others: at the top dose activity change, negative = inhibition, hits mostly inhibitors | actives 6.9% (n = 320,000) | AID 504834; also: potency is read from the fitted curve at half-maximal effect
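Plates of compound plus infected erythrocytes (2% hematocrit, 0.05% parasitemia final) incubate 96 hours, 37 C, 5% CO2. Detection reagent added; reduced luminescence from the parasites' luciferase reporter flags inhibition.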
Starred values were filed as active, the others as inactive; ? = inconclusive; / = no result shown; [ ] = dose if it differs, or a comment. Unless noted, calls follow the shape of the dose curve; as a rule, active = well fitted inhibition curve with a large enough effect; inconclusive = small, poorly fitted or top-dose-only effect, or another doubt; inactive = no such curve, though single readings can be large or run the other way. % is scaled to controls: 0 for no effect and ±100 for the full control effect.

SMILES | Pf growth 48h | HCV inhibitor | HCMV inh | Pf growth 96h
Cc1ccc(OCc2cc(C(=O)N(CCO)Cc3cccs3)no2)cc1C | 31.6% | -8.3% | 99.3 | -18.7%
COc1cc(OC)c2c(-c3cccc(-c4ccc(O)cc4)c3)cc(=O)oc2c1 | / | ? | -13.7 | /
CCCN(CCC)CCNC(=O)C1CCCN(S(=O)(=O)c2ccc3c(c2)oc(=O)n3C)C1 (centres undefined) | ? | / | 30.8 | 0.0%
Cc1ccc(CNC(=O)CC(C)S(=O)(=O)c2ccc3c(c2)NC(=O)CO3)cc1 (centres undefined) | 5.7% | -2.7% | 0.0 | 9.28µM*
CCN1C(=O)[C@H]2[C@@H](c3ccc(C)cc3)N3C(=O)N(c4cccc(Br)c4)C(=O)[C@@]3(CC(C)C)[C@H]2C1=O | ? | 1.8% | -19.4 | 14.7µM*
Nc1c(-c2nc(-c3ccccc3Cl)no2)nnn1-c1ccccc1C(F)(F)F | / | / | 20.1 | /
CCOc1cc(C(=O)Nc2ccc(-c3nc4cc(Cl)ccc4o3)cc2)cc(OCC)c1OCC | / | / | -1.0 | /
CCc1nc2c(c(=O)c3ccccc3n2C)c(=O)n1C1CCCCCC1 | ? | ? | -63.1* | ?
CCOc1ccc(N(CC(=O)Nc2ccccc2C)S(=O)(=O)c2c(C)noc2C)cc1 | / | -25.7% | -69.5* | ?
CCn1c(COc2c(C)cccc2C)nnc1SCC(=O)N1CCN(c2ccccc2)CC1 | ? | 35.5µM* | ? | ?
Cc1ccc2c(c1)c1c(n2CC(O)Cn2c(C)nc3ccccc32)/C(=N\O)CCC1 (centres undefined) | 11.7µM* | ? | / | ?
CCOc1ccc2nc(N/C(N)=N/S(=O)(=O)c3ccc(C)cc3)nc(C)c2c1 | / | / | 1.3 | /
COc1ccc(CNC(=O)N2CCN(S(=O)(=O)c3ccc(C)cc3C)CC2)cc1 | -40.0% | ? | 29.1 | -9.7%
COc1ccc(CN2CCN(C(C)C(=O)NC(C)c3ccc(F)cc3)CC2)cc1F (centres undefined) | -11.8% | -28.3% | ? | -13.4%
C=CCN(CC=C)c1nc2ccccc2nc1C(C#N)C(=O)OCCOC (centres undefined) | 10.4µM* | ? | ? | 6.57µM*
Cc1cccc(C)c1NC(=O)C(c1ccnc2ccccc12)n1c(=O)c(-c2ccccc2)nc2ccccc21 (centres undefined) | / | / | -31.7 | /
COc1ccc(C2c3ccc(O)cc3Oc3ncn4nc(-c5cccnc5)nc4c32)cc1OC (centres undefined) | 5.22µM* | 28.2µM* | 42.3 | 4.15µM*
CCn1c(/N=C/c2c[nH]c3ccccc23)nc2ccccc21 | 11.6% | -2.5% | 16.4 | 1.85µM*
Cc1ccc(NC(=O)C2C3C=CC4(O3)C2C(=O)N(CCN2CCOCC2)C4C(=O)NC2CCCCC2)cc1C (centres undefined) | -5.3% | ? | -12.7 | ?
COc1ccc([C@@H]2[C@@H](C(=O)N3CCCC3)CC(=O)N2C(=O)c2ccccc2)cc1 | / | / | -16.7 | /
CCCc1cc(=O)[nH]c(SCc2nc(-c3ccccc3)no2)n1 | / | / | 0.0 | /
CCCc1nc2c(C)cc(Br)cn2c1Cc1ccccc1C(F)(F)F | / | / | -28.0 | /
O=C(Nc1ccncc1)c1cc(-c2cccc(Br)c2)nc2ccccc12 | 0.928µM* | ? | -9.9 | 0.828µM*
CC(CNC(=O)c1cc(-c2ccccc2)n[nH]1)c1ccccc1 (centres undefined) | / | / | 10.6 | /
O=C(O)CC/C(=C\c1cc([N+](=O)[O-])ccc1Cl)c1nc2ccccc2s1 | -14.4% | -9.7% | 5.8 | 2.8%
SMILES | Pf growth 48h | HCV inhibitor | HCMV inh | Pf growth 96h
CC(=O)Nc1ccc(C(=O)Nc2ccncc2)cc1 | 3.2% | 12.1% | -8.2 | 0.0%
O=C(C[C@H]1CC[C@@H]2[C@H](COC[C@@H](O)CN2C(=O)C2CC2)O1)NCc1ccccc1Cl | / | / | -30.9 | /
Clc1cccc(-c2noc3ncnc(NC4CCCCC4)c23)c1 | / | / | -16.7 | /
COc1cc(OC)c(NC(=O)N2CCc3cc(OC)c(OC)cc3C2CC(=O)O)cc1Cl (centres undefined) | / | / | -22.5 | /
Cc1cccnc1C(NC(=O)C1CCN(Cc2cn(C)c3ccccc23)CC1)c1ccc(Cl)cc1 (centres undefined) | / | / | 6.8 | /
COc1cc(/C=C/c2ccc3cccc([N+](=O)[O-])c3n2)ccc1OCC(=O)O | 8.2%[5.75 µM] | 8.2% | -0.3 | 41.3%[5.75 µM]
CCOc1ccccc1NC(=O)C(OC(=O)c1ccc(N(C)C)cc1)c1ccccc1 (centres undefined) | ? | 11.2µM* | -32.1 | ?
O=C(NCc1ccc(Cl)cc1)c1noc2c1CCCCC2 | 43.3% | ? | 44.4 | 9.28µM*
S=C(NCc1ccco1)N1CCN(C/C=C/c2ccccc2)CC1 | -21.1% | -18.0% | 29.9 | 19.0%
Cc1cc(C)cc(C(=O)N2CC(C)SC2=Nc2cccc(S(=O)(=O)N(C)C)c2)c1 (centres undefined) | 13.1µM* | ? | ? | ?
COc1ccc(OC)c(CNS(=O)(=O)c2ccc3c(c2)CCCN3C(C)=O)c1 | / | / | -21.7 | /
Cc1sc2nc(C3CCCCC3)nc(SCC(=O)N3CC(=O)Nc4ccccc43)c2c1C | ? | -12.1% | -1.2 | 4.65µM*
CCn1c(O)c(/C=N/N2CCOCC2)c(=O)n(CC)c1=S | -0.7% | -6.3% | -22.9 | 19.1%
Cc1cc(NC(=O)CSc2nc3sc4c(c3c(=O)n2C)CCCC4)no1 | 8.3% | -2.7% | 5.4 | -20.3%
O=C(CNC(=O)c1[nH]cnc1C(=O)N[C@@H](Cc1ccccc1)C(=O)OCc1ccccc1)OCc1ccccc1 | 9.7% | -2.8% | 32.7 | 2.5%
COc1ccc(NC(=O)c2c(N)c(C(=O)c3ccc(OC)cc3)n3ccccc23)cc1 | / | / | -17.4 | /
CCN1CCCC1CNC(=O)c1cc2c(C)nc3ccccc3c2o1 (centres undefined) | 9.28µM* | ? | -16.1 | ?
COc1ccc2c(c1)CC(NC(=O)Nc1ccc(Br)c(C)c1)CO2 (centres undefined) | / | / | 0.6 | /
COc1cccc(/C=C/C(=O)c2ccc3c(c2)OCCO3)c1OC | 74.8% | -11.2% | -95.7* | 0.0%
CC1(C)CC2CC(C)(CN2C(=S)Nc2ccccc2)C1 (centres undefined) | -14.5% | 16.5% | -61.2* | -22.1%
O=C(Nc1ccccc1)C1Cc2c(-c3ccc4c(c3)OCO4)ccnc2O1 (centres undefined) | / | / | -21.7 | /
COc1ccc(C)cc1NC(=O)C(NS(=O)(=O)c1cccs1)c1ccccc1 (centres undefined) | / | / | -3.8 | /
COc1ccccc1CNC(=O)c1cccc(-c2ccc(C)c3ccccc23)n1 | ? | -8.3%[8.37 µM] | 39.0 | 14.7µM*
C[C@H](CO)NC(=O)[C@@H]1C[C@H]1[C@@H](NP(=O)(c1ccccc1)c1ccccc1)c1ccccc1 | -7.9% | 17.1% | 22.4 | -13.1%
Oc1c(C=NCc2ccc(F)cc2)[nH]c2ccc(Br)c(Cl)c12 | 2.62µM* | -23.5% | 46.1 | /
SMILES | Pf growth 48h | HCV inhibitor | HCMV inh | Pf growth 96h
O=C(Cn1ncc(Cl)c(Cl)c1=O)NC1CCS(=O)(=O)C1 (centres undefined) | -14.5% | -26.4% | -62.5* | -5.9%
CSc1ncccc1C(=O)N1CCC1(C)C(=O)NC(C)C (centres undefined) | / | / | 19.9 | /
COc1cc(OC)nc(-n2ncc(Br)c(Br)c2=O)n1 | ? | 3.98µM* | -104.8* | 13.1µM*
CCCCCCSc1cccc(-c2nc3ccc(C)cn3c2NC2CCCCC2)c1 | 9.28µM* | 4.8% | -2.1 | 5.22µM*
CCCOc1ccc(C(F)(F)F)cc1NC(=O)CCc1c(C)noc1C | ? | 7.08µM* | 0.0 | ?
COc1ccc(Oc2ncccc2[N+](=O)[O-])cc1 | ? | -9.3% | 14.2 | 11.7µM*
CCOC(=O)NC(=S)Nc1cccc(C)n1 | / | / | -62.5* | /

Source: PubChem BioAssay (National Center for Advancing Translational Sciences (NCATS))
